Screening results from PubChem.
HCMV inh – qHTS Assay for inhibitors of the human cytomegalovirus (HCMV); HFF cells, HCMV-luciferase reporter, 72 h; stronger effect = lower value; actives 4.5% (n = 410,000); AID 1259415, 2018; activity change, negative = inhibition, % at 57.5 µM; in the data active = activity change below about -60%; inconclusive = no clear call, values can overlap the other calls; inactive = above about -39%
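Human foreskin fibroblasts infected with luciferase-reporter HCMV at MOI 1 PFU/cell, compounds at two doses. Luciferase measured 72 h post infection; normalized to buffer-only basal and Salinomycin (10uM) controls.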
HCV inh – qHTS Assay for Inhibitors of Hepatitis C Virus (HCV) | AID 651820, 2012 | Potency, µM (doses to about 41.8 µM), most hits filed as inhibitors | actives 3.4% (n = 340,000) | Huh7.5.1 HCVcc-Cre infection, luciferase reporter, 44 h
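Infectious HCV cell culture screen: compound-treated cells (1,000/well, pre-plated 4 h) are infected with HCVcc-Cre at roughly 0.5 moi and grown 44 h. Infection is quantified by luciferase signal after 15 min substrate incubation at room temperature.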
LASV entry inh – qHTS for Inhibitors of binding or entry into cells for Lassa Virus; Lassa virus pseudotype entry inhibition, cell reporter; Potency, µM (series often up to 37.9 µM), actives largely listed as inhibitors; actives 1.2% (n = 300,000); AID 540256, 2011; calls by dose curve; tested in HEK293 cells; note: nearly all actives have a fitted effect of over 50% in size
MARV entry inh – qHTS for inhibitors of binding or entry into cells for Marburg Virus | Marburg virus pseudotyped entry inhibition, cell reporter | actives 1.8% (n = 300,000) | Potency, µM (titrated, usually from 37.8 µM), usual class: inhibitors; calls by dose curve; tested in HEK293 cells
FMDV inh – High Throughput Screening for Foot and Mouth Disease Virus Antivirals; FMDV antiviral cell-based qHTS; Potency, µM (doses to about 57.9 µM), hits mostly inhibitors; actives 1.2% (n = 410,000); AID 1159524, 2015; calls by dose curve; tested in HEK293T cells; note: read-out not given here; nearly all actives have a fitted effect of over 45% in size
HCV inh confirm – qHTS Assay for Inhibitors of Hepatitis C Virus (HCV): Confirmation Assay for Cherry-picked Compounds | Potency, µM (doses to about 41.8 µM), most hits filed as inhibitors | HCVcc-Cre infectious virus cell assay, luciferase, inhibition | AID 720575, 2013 | shares compounds with HCV inh | actives 78% (n = 640); note: nearly all actives have a fitted effect of over 80% in size
HCV cytotox – qHTS Assay for Inhibitors of Hepatitis C Virus (HCV): Cytotoxicity Counterscreen for Cherry-picked Compounds | HCV host cell line cytotoxicity counterscreen | actives 22% (n = 640) | shares compounds with HCV inh | Potency, µM (titrated, usually from 41.8 µM), usual class: inhibitors;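 note: 44 h compound exposure; nearly all actives have a fitted effect of over 55% in size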
A number is an active result; . = inactive; ? = inconclusive; / = no result given. A selection: hits, their analogues and other compounds. The true share with any hit is near 7.9%. Unless noted, calls come from the whole dose curve; as a rule, active = well fitted curve in the direction sought with a large enough effect; inconclusive = small, poorly fitted or top-dose-only effect, or another doubt; inactive = no such curve, though single readings can be large; an effect the other way counts as inactive or inconclusive.

SMILES	HCMV inh	HCV inh	LASV entry inh	MARV entry inh	FMDV inh	HCV inh confirm	HCV cytotox
CCOc1ccc(N(C)S(=O)(=O)c2ccc(C)c(C(=O)Nc3nnc(C4CC4)s3)c2)cc1	.	.	/	/	.	/	/
C=CCNc1nc(N)c([N+](=O)[O-])c(Nc2ccccc2OC)n1	.	6.31µM	.	.	.	22.3µM	.
CC(=O)N(C)c1ccc(OCC(O)Cn2c3ccc(Cl)cc3c3cc(Cl)ccc32)cc1 (stereo unspecified)	/	0.891µM	?	11.2µM	?	3.96µM	28µM
S=c1[nH]nc(COc2ccccc2)n1/N=C/c1ccc(Br)s1	.	.	?	.	.	/	/
COC(=O)c1ccc2c(c1)C(C)(C)C(/C=C/c1ccc(O)cc1)=[N+]2C	-102.4	2.24µM	?	?	10µM	4.99µM	8.87µM
CN(Cc1cc(=O)n2ccsc2n1)C1CCCCC1	?	.	.	.	.	/	/
CCc1ccc(Sc2cc(C(=O)NCc3cccc(OC)c3)c3ccccc3n2)cc1	?	/	?	/	.	/	/
COc1nn(-c2ccccc2)c(=O)c(Cl)c1Cl	-102.2	3.98µM	?	?	14.1µM	8.87µM	7.91µM
Cc1cc2c(Nc3ccc(C(=O)O)cc3)ncnc2s1	.	.	/	/	.	/	/
O=C(Nc1cccc(F)c1F)C1CCN(c2ncccn2)CC1	.	/	.	.	.	/	/
CCc1cccc(C)c1NC(=O)Cn1cc2c(n1)CCCC2	.	/	.	.	.	/	/
CCN(CC)S(=O)(=O)c1ccc(Oc2ccc(S(=O)(=O)N(CC)CC)cc2)cc1	.	2.82µM	14.6µM	?	?	2.5µM	2.8µM
O=C(C[n+]1cccc2ccccc21)c1ccccc1	.	.	.	?	.	/	/
COc1ccc(CNc2ncnc3cc(Cl)ccc23)cc1	-64.7	8.91µM	?	?	?	25µM	?
Cc1cc(/C=N/NC(=O)c2ccccc2F)c(C)n1-c1ccccc1	?	7.94µM	/	/	.	?	.
Cc1cccc(CN2C[C@]34C=C[C@@H](C[C@@H]3S2(=O)=O)O4)c1	.	.	/	/	.	/	/
CCCOc1ccc(/C=C/C(=O)Nc2ccc([N+](=O)[O-])cc2)cc1	-69.6	3.55µM	?	1.78µM	5.62µM	7.91µM	19.9µM
CC(=O)NC(c1cc(F)c2cccnc2c1O)C1CC1 (stereo unspecified)	.	/	/	/	?	/	/
CC(C)(C)c1cc[n+](C2=C([O-])c3ccccc3C(=O)/C2=N\S(=O)(=O)c2cccs2)cc1	-99.5	2.82µM	?	10µM	8.91µM	25µM	?
Cc1ccc(CCNC(=O)c2cc(S(=O)(=O)N3CCCC3)cn2C)cc1	.	?	/	/	.	/	/
CCCCN1C(=O)CC2CCOC21C (stereo unspecified)	.	/	/	/	.	/	/
COc1ccc(NC(=S)NCCSc2ccc(Cl)cc2)c(OC)c1	.	5.62µM	?	?	.	25µM	.
CCOc1ccc2oc(=O)cc(CN3CCN(C(=O)c4cccc(Cl)c4)CC3)c2c1	.	/	.	.	.	/	/
O=C(Nc1ccn(Cc2ccccc2F)n1)c1ccc(COc2ccc(Br)cc2)cc1	-102.9	6.31µM	.	7.3µM	?	4.45µM	.
CCC[n+]1c(C)sc2c3c(ccc21)CCCC3	/	7.08µM	?	?	?	25µM	.
COc1ccccc1/C=N/NC(=O)c1c(-c2ccccc2)noc1C	.	.	.	.	.	/	/
Cc1ccnc(NC(=O)CCCOc2cc(=O)n(C)c3ccccc23)c1	-101.3	3.55µM	.	?	.	7.91µM	?
CCc1cccc(NC(=O)CCc2c(C)nc3c(-c4ccccc4)c(C)nn3c2C)c1	.	/	?	.	.	/	/
COCCN(C(=O)COC(=O)/C=C/c1ccc(OC)c(OC)c1)c1c(N)n(Cc2ccccc2)c(=O)[nH]c1=O	.	?	.	.	.	?	.
